According to PubChem BioAssay AID602123 (The Scripps Research Institute Molecular Screening Center, 2011):
The whole screen tested about 360,000 compounds, of which about 1,500 (0.42%) were called active. Only a selection was taken, and actives are over-represented in it overall. Unmarked numbers belong to inactive results. Rule as the data show it: active = inhibition above about 13% (passing the limit was not always enough); inactive = the rest.

What follows are compounds tested against Lon protease (Escherichia coli (strain K12)) (UniProt P0A9M0) (assay: inhibitors of E. coli Lon protease, primary screen, biochemical, fluorescence polarization (AID 602123;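 also: 0% = enzyme with probe and DMSO and 100% = no enzyme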)). Settings: purified E. coli Lon protease, at 7.94 µM, active compounds read high.
Chain of Lon protease (Escherichia coli (strain K12)) (P0A9M0 whole entry, looked up): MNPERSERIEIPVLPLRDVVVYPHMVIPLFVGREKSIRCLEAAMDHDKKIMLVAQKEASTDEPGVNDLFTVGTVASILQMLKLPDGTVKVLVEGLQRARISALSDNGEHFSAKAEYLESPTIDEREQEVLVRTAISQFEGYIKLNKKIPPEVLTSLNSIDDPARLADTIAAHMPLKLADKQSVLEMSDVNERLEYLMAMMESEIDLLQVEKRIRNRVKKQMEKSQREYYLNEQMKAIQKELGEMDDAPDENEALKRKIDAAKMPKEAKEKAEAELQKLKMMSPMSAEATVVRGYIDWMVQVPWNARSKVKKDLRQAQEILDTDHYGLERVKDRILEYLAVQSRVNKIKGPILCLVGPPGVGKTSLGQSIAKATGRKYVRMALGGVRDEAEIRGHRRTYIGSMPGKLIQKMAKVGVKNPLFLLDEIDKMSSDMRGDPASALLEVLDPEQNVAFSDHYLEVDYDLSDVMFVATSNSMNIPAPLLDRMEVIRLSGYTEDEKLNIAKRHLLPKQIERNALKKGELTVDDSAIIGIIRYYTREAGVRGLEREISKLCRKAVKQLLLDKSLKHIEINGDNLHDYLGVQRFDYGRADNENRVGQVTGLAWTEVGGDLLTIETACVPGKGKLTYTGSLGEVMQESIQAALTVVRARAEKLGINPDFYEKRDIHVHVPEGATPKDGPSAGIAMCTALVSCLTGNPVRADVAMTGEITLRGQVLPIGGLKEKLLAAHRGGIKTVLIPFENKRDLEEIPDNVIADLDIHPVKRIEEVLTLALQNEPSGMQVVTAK

In order of falling inhibition:
1. CC1=C(C(=O)Nc2cccc(C(=O)NCC(C)c3ccccc3)c2)SCCO1 (stereo not given)  18.4%
2. CCOCC(=O)NCc1ccc2c(c1)cc(C)n2C  13.8%
3. CCCCOP(=O)(c1ccc(N(C)C)cc1)C(O)c1cc(OC)ccc1OC (stereo not given)  9.34%
4. COc1ccc(CNCCCO)cc1OC  8.73%
5. CC(C)c1ccc(S(=O)(=O)N2CCN(C(C)C(=O)NC3CCCC3)CC2)cc1 (stereo not given)  8.04%
6. CC(=O)c1cccc(OCC(=O)OCC(=O)Nc2cc(S(=O)(=O)N3CCCCC3)ccc2C)c1  7.88%
7. CCN(CC(=O)Nc1ccc2c(c1)OCO2)S(=O)(=O)c1ccccc1  7.87%
8. COC(=O)c1cc(NC(=O)c2cc(C(C)(C)C)nn2Cc2cccc(C)c2)ccc1N1CCOCC1  7.4%
9. CC(C)(C)NC(=O)NC(=O)COC(=O)C1c2ccccc2Oc2ccccc21  7.11%
10. COc1ccc(Cl)cc1-n1c(C)cc(C(=O)OCC(=O)N2CC(=O)Nc3ccccc32)c1C  7.08%
11. Cc1ccc(SCC(=O)Nc2nncs2)cc1  6.67%
12. O=C(COC(=O)c1ccc2c(c1)OCCO2)NCc1ccccc1Cl  6.26%
13. CCOC(=O)[C@]12CCCC=C1N(Cc1ccc3c(c1)OCO3)C(=O)[C@H](CC(=O)NCc1cccs1)C2  5.92%
14. CCCCCCCCOC1OC(CO)C(O)C(O)C1NC(C)=O (stereo not given)  5.86%
15. CC(NC(=S)Nc1ccc(S(N)(=O)=O)cc1)c1ccc2c(c1)OCO2 (stereo not given)  4.89%
16. CCOCCc1nn2c(=O)cc(CSCC(=O)Nc3cccc(C)c3C)nc2s1  4.06%
17. CCc1ccccc1NC(=O)CSc1nnc(CCNC(=O)OC(C)(C)C)o1  3.77%
18. CCc1cc(=O)oc2cc(C)cc(OCC(=O)N3CCC[C@@H]3C(=O)O)c12  3.5%
19. C/C(=N\NC(=O)c1ccc(C)cc1)C1C(=O)c2ccccc2C1=O  3.32%
20. O=C(OCc1cn([C@H]2C[C@H](c3ccccc3)N(C(=O)c3cccs3)C[C@@H]2O)nn1)c1ccccc1  2.92%
21. CCN(CCNC(=O)C1=C(C)C(=O)OC12CCC(C)CC2)c1ccccc1 (stereo not given)  2.56%
22. Cc1cc(NS(=O)(=O)c2ccc(NC(=S)NC(=O)c3ccc(F)cc3Cl)cc2)no1  2.44%
23. CC(C)NC(=O)N1Cc2cc(C(=O)NCC(F)(F)F)nc(-c3cccc(-c4cc5ccccc5o4)c3)c2[C@@H]1CCO  1.84%
24. CCOc1ccc(CCN2C(=S)N([C@@H](CC(C)C)CN3CCC[C@@H]3CN3C(=S)NC[C@@H]3Cc3ccc(O)cc3)C[C@@H]2Cc2ccc(O)cc2)cc1  1.84%
25. CCn1cc(C(=O)NCCCN2CCCCCC2)c(=O)c2cc(S(=O)(=O)N3CCc4ccccc4C3)ccc21  1.65%
26. CCOC(=O)N1CCN(C(=O)c2cn(C)c3ccc(S(=O)(=O)N(CC)CC)cc3c2=O)CC1  1.34%
27. COc1ccc(N(CC(=O)NC2CCCC2)C(=O)CS(=O)CC(=O)Nc2ccc3c(c2)OCO3)cc1 (stereo not given)  0.46%
28. O=C(CSc1n[nH]c(-c2cccs2)n1)N1CCCCC1  0.33%
29. CCn1c(CC(=O)Nc2ccc(C)cc2)nnc1SCC(=O)Nc1nc(C)cs1  0.33%
30. CCC(C)(C)NC(=O)C(c1cccn1C)N(Cc1ccc(C)cc1)C(=O)Cn1nnc2ccccc21 (stereo not given)  0.29%
31. c1cc(-n2cnnn2)ccc1NC1=NCCC1  -0.06%
32. Cc1cc(NC(=O)C(C)N2C(=O)c3ccccc3S2(=O)=O)no1 (stereo not given)  -0.19%
33. Cc1ccc(-c2nc3c(C)cc(Br)cn3c2Cc2ccccc2)cc1  -0.26%
34. CCOC(=O)C1CCN(Cc2c(C(=O)N3CCOCC3)nc3c(C)cccn23)CC1  -0.49%
35. CC1=NN(C(=O)CCCc2ccccc2)C(O)(C(F)(F)F)C1 (stereo not given)  -1.58%
36. CCOC(=O)c1cccc(NC(=O)C2CCCN(S(=O)(=O)c3cnc[nH]3)C2)c1 (stereo not given)  -1.61%
37. NC(=O)C1CCCN(CC(=O)N2CCN(c3ccccc3)CC2)C1 (stereo not given)  -1.63%
38. O=C(Cc1ccc(S(=O)(=O)N2CCCC2)s1)NC1CCCCCC1  -1.79%
39. Cc1cc(Br)cn2c(Cc3cccc(F)c3)c(-c3cccc(Br)c3)nc12  -1.91%
40. O=C(N/N=C1\CCSC1)c1cc(Cl)ccc1O  -2.2%
41. COc1ccc(C(CC(=O)c2ccccc2)S(=O)(=O)c2ccccc2)cc1 (stereo not given)  -2.33%
42. OCCC1CN(Cc2cccc(O)c2)CCN1CCc1ccccc1 (stereo not given)  -2.49%
43. CC1C(c2ccccc2)=[N+]([O-])C2(CCCC2)N1O (stereo not given)  -2.56%
44. CCOC(=O)C(=CNNc1ccsc1C(=O)OC)C(=O)OCC  -2.58%
45. COc1cccc(NC(=O)N2C3CCCC2CC(NC(C)=O)C3)c1 (stereo not given)  -2.6%
46. CC(C)(C(=O)N1CCC1(C)C(=O)NS(=O)(=O)c1ccc(Br)cc1)c1ccccc1 (stereo not given)  -2.78%
47. CN(C(=O)COC(=O)Cn1cnc2c1c(=O)n(C)c(=O)n2C)C1(C#N)CCCCC1  -2.86%
48. Cc1cc(C(=O)OCC(=O)Nc2ccccc2Cl)c(C)o1  -2.91%
49. O=C1NC[C@@H](CCCCN2CCN(CCc3ccc(O)cc3)C(=O)C2=O)N(CC2CCCCC2)C1=O  -2.96%
50. CC1(C)C(c2cccs2)=[N+]([O-])C2(CCCCC2=O)N1O (stereo not given)  -3.06%
51. C/C(CC(O)(/C=N/O)c1ccccc1)=N\O (stereo not given)  -3.3%
52. CCn1nnnc1SCC(=O)c1ccc(C)cc1C  -3.48%
53. COC(=O)c1sccc1-n1cccc1C(=O)C(=O)N1CCCCC1  -3.71%
54. O=C(COC(=O)c1c2c(nc3ccccc13)CCCC2)c1ccc(Br)s1  -4.86%
55. O=C(OCCOc1ccccc1Cl)c1cc(S(=O)(=O)N2CCCCC2)ccc1N1CCOCC1  -5.06%
56. O=c1oc2ccccc2c(CNc2ccccc2)c1[N+](=O)[O-]  -5.51%
57. COC(=O)c1ccc2nc(-c3ccc(F)cc3)c(Cc3ccc(C)cc3)n2c1  -5.56%
58. CN(CC(=O)Nc1ccc(F)c(F)c1F)C(=O)C1CC(=O)N(C2CCCC2)C1 (stereo not given)  -6.03%
59. Cc1cccn2c(CNCC(C)Oc3cccnc3)c(C(=O)N3CCOCC3)nc12 (stereo not given)  -6.22%
60. CCCN1C2CCCC1CC(NC(=O)c1cccc(OC)c1)C2 (stereo not given)  -6.23%
61. Cc1cccc(NC(=O)COC(=O)CCc2ccccc2)c1C  -6.48%
62. COc1ccc(CC(=O)N2N=C(C)CC2(O)C(F)(F)F)cc1 (stereo not given)  -7.36%
63. Cc1cccc(-c2nnc(SCC(=O)O)n2Cc2ccccc2)c1  -7.43%
64. COc1cc(CNCc2ccc3c(c2)OCO3)c([N+](=O)[O-])cc1OC  -8.35%
65. O=C(Nc1cccc2ccccc12)c1[nH]c(-c2ccccc2)c2c1C(=O)N(C1CC1)C2=O  -8.53%
66. Cc1cc(Br)ccc1NC(=O)CCCOc1cc(=O)n(C)c2ccccc12  -8.57%
67. COc1cccc(NC(=O)C2CCCN(c3ncnc4c3nc3n4CCCCC3)C2)c1 (stereo not given)  -9.74%
68. CCn1c(CNC(=O)c2cc(OC)c(OC)c(OC)c2)cc2cc(C)ccc21  -10.1%
69. Cc1ccc(-c2nc(CS(=O)CC(=O)NC3CCCC3)c(C)o2)cc1 (stereo not given)  -12.5%
70. COc1cccc(CNC(=O)CCC2CCCN(C(=O)c3ccc(F)c(Cl)c3)C2)c1 (stereo not given)  -13.9%
71. COc1ccc(-c2nc(CS(=O)CC(=O)NCc3cccnc3)c(C)o2)cc1OC (stereo not given)  -14.5%
72. Cc1ccc(Sc2ccncc2S(N)(=O)=O)cc1  -17.1%
73. CCOC(=O)CC(NC(=O)C1c2ccccc2Oc2ccccc21)c1ccc(C)cc1 (stereo not given)  -23.2%
74. COc1ccc(C2C(C#N)=C(N)Oc3cc(N)ccc32)cc1OC (stereo not given)  -24.5%

With `CC(C(=O)NC1CCCC1)N1CCN(S(=O)(=O)c2ccccc2Cl)CC1` (stereo not given) the inhibition was 17.4% (active).
For `Cc1ccc2c(c1)nnc1nnc(SCC(=O)O)n12`, the inhibition was 62% (active).
With `O=C(COC(=O)CCc1c[nH]c(=O)[nH]1)Nc1ccccc1Cl` the inhibition was 25.7% (active).
With `COCCOC(=O)c1sc(=S)n(CCOC)c1N` the inhibition was 18.6% (active).
`CCCN(CCC)C(=O)C1c2ccccc2Oc2ccccc21` was tested, and the inhibition was 151% (active).
In the case of `NC(=O)c1ccc(NC(=O)COC(=O)c2c3c(nc4ccccc24)/C(=C\c2ccc4c(c2)OCO4)CCC3)cc1`, the inhibition is reported as 183% (active).
With `CCCN1C(=O)C(NC(C)=O)c2cc(OC)ccc21` (stereo not given) the inhibition was 16.3% (active).
For `COc1cc(C(=O)NCc2ccc3c(c2)cc(C)n3C)cc(OC)c1OC`, the inhibition was 24.5% (active).
In the case of `Cc1ccc(NC(=O)Cc2nnc(SCC(=O)Nc3nncs3)n2C)cc1`, the inhibition is reported as 45.4% (active).
In the case of `COc1ccc(C2c3ccc(O)cc3Oc3ncn(CCCO)c(=N)c32)cc1OC` (stereo not given), the inhibition is reported as 58.2% (active).
With `Cc1cc(Br)cn2c(Cc3ccsc3)c(-c3ccc(C#N)cc3)nc12` the inhibition was 50.3% (active).
For `COc1cccc2c1C(=O)c1c(O)c3c(c(O)c1C2=O)CC(O)(C(C)=NNC(=O)c1ccc(Cl)c(Cl)c1)CC3OC1CC(N)C(O)C(C)O1` (stereo not given), the inhibition was 636% [above what the read-out allows, likely interference] (active).
For `CC1=NN(C(=O)CCc2ccccc2O)C(O)(C(F)(F)F)C1` (stereo not given), the inhibition was 18.2% (active).
With `Cc1cccc(N2CCC(NCc3c(C(=O)N4CCCCC4)nc4c(C)cccn34)CC2)c1` the inhibition was 29% (active).
For `COc1ccc(-c2nc(CS(=O)CC(=O)NCc3ccccn3)c(C)o2)cc1` (stereo not given), the inhibition was 21.2% (active).
`CCN(CC)CCCNC(=O)c1cn(C)c2ccc(S(=O)(=O)N(C)C3CCCCC3)cc2c1=O` was tested, and the inhibition was 21.3% (active).
